The values that follow come from PubChem BioAssay (NCATS).

Test [1] deals with SKOV3. The experiment in a line: Primary qHTS to identify gynecologic anti-cancer compounds using libraries of approved drugs and bioactive compounds (AID 1345084). Note: nearly all actives have a fitted effect of over 55% in size. Conditions: Gynecologic cancer cell panel viability, ATPlite luminescence, 48 h; series mostly up to 57.5 µM. The method in brief:
(§1)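 Cells, 1,000 per well, plated 16 h, then exposed 48 h at 37 C to compounds. Viability by ATPlite luminescence after 15 min at room temperature.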

For test [2], the system named is Tov-21-G. Described as above. To be noted: Gynecologic cancer cell panel viability, ATPlite luminescence, 48 h; series mostly up to 57.5 µM. The method in brief: as §1
In test [3] the test system is Tov112D. The description is as above. Conditions: Gynecologic cancer cell panel viability, ATPlite luminescence, 48 h; series mostly up to 57.5 µM. In a few lines:
as §1

Test [4] in a line: Drug repurposing screens with cells derived from glioblastoma tumor samples (AID 1345199). Note: nearly all actives have a fitted effect of over 40% in size. Note: potency is the fitted concentration of half-maximal effect. To be noted: GBM patient neurospheres viability, ATP luminescence, 48 h. The method in brief: (§2)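 Four patient lines of CD133+ GBM neurospheres were screened at several concentrations; hits were retested in those lines plus three slower-growing GBM lines, using 48-hour treatment and ATP-based viability.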

Test [5] concerns astro. The test is described as above. Conditions: viability, ATP luminescence, 48 h; series mostly up to 45.9 µM. In a few lines: as §2
Where [6] appears, read: at 45.9 µM (top of the series), tumour line B.
Setting [7] is: at 45.9 µM (top of the series), tumour line D.
Setting [8] is: at 46 µM (top of the series), tumour line A.
Where [9] appears, read: at 46.1 µM (top of the series), tumour line C.
Setting [10] is: at 20 µM (top of the series), tumour line C.
Where [11] appears, read: at 21.2 µM (top of the series), tumour line B.
[12] abbreviates: at 21.2 µM (top of the series), tumour line D.
The mark [13] stands for this setting: at 21.3 µM (top of the series), tumour line A.

Records with an inconclusive call do not appear. A number with no mark means an inactive call. The source made the active and inactive calls. Calls come from the whole dose curve; as a rule, active = well fitted curve in the direction sought with a large enough effect; inconclusive = small, poorly fitted or top-dose-only effect, or another doubt; inactive = no such curve, though single readings can be large; an effect the other way counts as inactive or inconclusive.
% is set by controls: 0 for no effect and ±100 for the full control effect.

`C/C(=C(\CCO)SS/C(CCO)=C(\C)N(C=O)Cc1cnc(C)nc1N)N(C=O)Cc1cnc(C)nc1N`: the call in test [1], in test [2] and in test [3] was inactive. The activity, negative = cell killing in test [4] (setting [6]) was 0.803%; in test [4] (setting [7]), 1.23%; in test [4] (setting [8]), -2.85%; in test [4] (setting [9]), 0.411%.
For `Cc1ccsc1C(=CCCN1CCC[C@@H](C(=O)O)C1)c1sccc1C`, the call in test [1], in test [2] and in test [3] was inactive. Also, the activity, negative = cell killing in test [4] (setting [6]) is -2.91%; in test [4] (setting [7]) it was -7.39%; in test [4] (setting [9]), 2.1%.
For `CCOC(=O)[C@H](CCc1ccccc1)N[C@@H](C)C(=O)N1Cc2cc(OC)c(OC)cc2C[C@H]1C(=O)O`, the result in test [1], in test [2] and in test [3] was inactive. Besides, the values for the activity, negative = cell killing in test [4] (setting [6]), in test [4] (setting [7]) and in test [4] (setting [9]) were -9.77%, -6.92% and -6.4%, respectively.
As for `CCN[C@H]1CN(CCCOC)S(=O)(=O)c2sc(S(N)(=O)=O)cc21`, the outcome in test [1], in test [2] and in test [3] was inactive. Moreover, the results for the activity, negative = cell killing in test [4] (setting [10]), in test [4] (setting [11]) and in test [4] (setting [12]) were -0.607%, -9.2% and 8.52%, respectively.
On to `Cc1ccccc1N=Nc1ccc(N=Nc2c(O)ccc3ccccc23)c(C)c1`, for which the molecule was called inactive in test [1], in test [2] and in test [3]. In addition, the activity, negative = cell killing is -15.7% in test [4] (setting [6]), -2.5% in test [4] (setting [7]) and -1.06% in test [4] (setting [9]).
As for `CC1(c2ccccc2)OC(C(=O)O)=CC1=O` (centres undefined), the outcome in test [1], in test [2] and in test [3] was inactive. For the same molecule, the figures for the activity, negative = cell killing in test [4] (setting [6]), in test [4] (setting [7]) and in test [4] (setting [9]) were -1.24%, -9.61% and -15.9%, respectively.
In the case of `CC(=O)N[C@H]1[C@H]([C@H](O)[C@H](O)CO)OC(C(=O)O)=C[C@@H]1N=C(N)N`, the outcome in test [1], in test [2], in test [3] and in test [5] was inactive. Also, the activity, negative = cell killing in test [4] (setting [6]) was -18.7%; in test [4] (setting [7]), -2.37%; in test [4] (setting [8]), -22.1%; in test [4] (setting [9]) it was -20.3%.
Take `NS(=O)(=O)c1ccc(C(=O)O)cc1`: the molecule was called inactive in test [1], in test [2] and in test [3]. Further, the activity, negative = cell killing in test [4] (setting [6]) was -5.24%; in test [4] (setting [7]), 4.61%; in test [4] (setting [8]) it was -19%; in test [4] (setting [9]), -15.2%.
For `CN(C(=O)c1c(O)c2ccccc2n(C)c1=O)c1ccccc1`, the result in test [1], in test [2] and in test [3] was inactive. Moreover, the activity, negative = cell killing was -5.78% in test [4] (setting [6]), -11.8% in test [4] (setting [7]), -31.5% in test [4] (setting [8]) and -28.1% in test [4] (setting [9]).
With `CN1C(=O)CC(c2ccccc2)C1=O` (centres undefined), the molecule was called inactive in test [1], in test [2] and in test [3]. In addition, the activity, negative = cell killing is 3.75% in test [4] (setting [6]), 1.43% in test [4] (setting [7]), 1.73% in test [4] (setting [8]) and -11.6% in test [4] (setting [9]).
Take `CC(=O)NCc1c(I)c(NC(C)=O)c(I)c(C(=O)O)c1I`: the outcome in test [1], in test [2] and in test [3] was inactive. The activity, negative = cell killing in test [4] (setting [6]) was -9.68%; in test [4] (setting [7]) it was -11.6%; in test [4] (setting [8]), -20.1%; in test [4] (setting [9]) it was -11.1%.
For `CO[C@@]1(NC(=O)C(C(=O)O)c2ccc(O)cc2)C(=O)N2C(C(=O)O)=C(CSc3nnnn3C)CO[C@@H]21` (some centres undefined), the result in test [1], in test [2] and in test [3] was inactive. Moreover, the activity, negative = cell killing in test [4] (setting [10]) was -17.7%; in test [4] (setting [11]) it was -0.689%; in test [4] (setting [12]), -3.96%; in test [4] (setting [13]) it was -23.1%.
Consider `CCOC(=O)OC(C)OC(=O)[C@@H]1N2C(=O)[C@@H](NC(=O)[C@H](N)c3ccccc3)[C@H]2SC1(C)C` (some centres undefined), for which the molecule was called inactive in test [1], in test [2] and in test [3]. Also, the figures for the activity, negative = cell killing in test [4] (setting [10]), in test [4] (setting [11]) and in test [4] (setting [12]) were 7.44%, -8.91% and -1.55%, respectively.
Turning to `COc1ccccc1OCC(O)CO` (centres undefined), the molecule was called inactive in test [1], in test [2] and in test [3]. The activity, negative = cell killing in test [4] (setting [10]) is 14.1%; in test [4] (setting [11]), -4.78%; in test [4] (setting [12]), -22.3%; in test [4] (setting [13]), -18.5%.
Take `Cn1cc(C(=O)[C@@H]2CCc3nc[nH]c3C2)c2ccccc21`: the molecule was called inactive in test [1], in test [2] and in test [3].
For `CNCc1ccccc1`, the call in test [1], in test [2] and in test [3] was inactive. Further, the activity, negative = cell killing is -13% in test [4] (setting [6]), -15.9% in test [4] (setting [7]), -19.4% in test [4] (setting [8]) and -9.99% in test [4] (setting [9]).
As to `Cc1cc(-n2nc3ccc(Cl)cc3n2)c(O)c(C(C)(C)C)c1`, the outcome in test [1], in test [2] and in test [3] was inactive. Further, the activity, negative = cell killing is -1.32% in test [4] (setting [6]) and -14.3% in test [4] (setting [7]). Besides, in test [4] (tumour line A), the Potency is 7.94 µM (active).
As to `O=C(CN1CCNCC1)NC1CCCCC1`, the molecule was called inactive in test [1], in test [2] and in test [3]. Besides, the activity, negative = cell killing in test [4] (setting [6]) was -13.1%; in test [4] (setting [7]), -7.64%; in test [4] (setting [9]) it was -22.5%.
For the molecule `C[C@]1(Cn2ccnn2)[C@H](C(=O)O)N2C(=O)C[C@H]2S1(=O)=O`, the molecule was called inactive in test [1], in test [2] and in test [3]. Further, the activity, negative = cell killing is -6.98% in test [4] (setting [6]), -15.1% in test [4] (setting [7]), -24.4% in test [4] (setting [8]) and -1.25% in test [4] (setting [9]).
Consider `O=C(/C=C/c1ccccc1)OCc1ccccc1`, for which the outcome in test [1], in test [2] and in test [3] was inactive. The activity, negative = cell killing in test [4] (setting [6]) is -5.75%; in test [4] (setting [7]), -8.15%; in test [4] (setting [8]), -17.7%; in test [4] (setting [9]), -14.4%.
Regarding `CN1CC(=O)NC1=N`, the outcome in test [1], in test [2] and in test [3] was inactive. In addition, the activity, negative = cell killing in test [4] (setting [6]) is -7.86%; in test [4] (setting [7]), -12.2%; in test [4] (setting [8]), -16.7%; in test [4] (setting [9]), -13.9%.
For the molecule `O=C(O)[C@@H]1[C@H]2C[C@H]3c4[nH]c5ccccc5c4CCN3C[C@@H]2CC[C@@H]1O`, the molecule was called inactive in test [1], in test [2] and in test [3]. Also, the values for the activity, negative = cell killing in test [4] (setting [10]), in test [4] (setting [11]) and in test [4] (setting [13]) were -17%, 2.22% and -34.6%, respectively.
Turning to `C[C@@H](N)C(=O)O`, the result in test [1], in test [2] and in test [3] was inactive. The activity, negative = cell killing was -7.83% in test [4] (setting [6]), -21.5% in test [4] (setting [7]) and 15% in test [4] (setting [9]).
In the case of `O=C1c2ccccc2C(=O)C1c1ccc(Br)cc1`, the molecule was called inactive in test [1], in test [2] and in test [3]. Further, the activity, negative = cell killing in test [4] (setting [6]) was -20.2%; in test [4] (setting [7]) it was -25.8%; in test [4] (setting [9]), -18.3%.
